# Measured values reported in PubChem BioAssay (NCATS).
# Records with an inconclusive call do not appear. Calls of active or inactive are those of the source. Unless noted, the call rests on the fitted dose curve; in most records, active means well fitted curve in the direction sought with a large enough effect; inconclusive means small, poorly fitted or top-dose-only effect, or another doubt; inactive means no such curve, though single readings can be large; an effect the other way counts as inactive or inconclusive.
# How the values were obtained:
# [1] = biological target: Catechol O-methyltransferase (Homo sapiens) (UniProt P21964); assay: Confirmatory Screen for Target Class Profiling of Small Molecule Inhibitors of Methyltransferases (AID 1745852); details: MTase-Glo luminescence, SAH detection, recombinant enzyme; measured here: COMT max response; stronger effect = lower value; on activity change, negative = inhibition: on the % scale 0 is the no-effect control and ±100 the full control effect
# Chain of Catechol O-methyltransferase (Homo sapiens) (P21964 whole entry, looked up): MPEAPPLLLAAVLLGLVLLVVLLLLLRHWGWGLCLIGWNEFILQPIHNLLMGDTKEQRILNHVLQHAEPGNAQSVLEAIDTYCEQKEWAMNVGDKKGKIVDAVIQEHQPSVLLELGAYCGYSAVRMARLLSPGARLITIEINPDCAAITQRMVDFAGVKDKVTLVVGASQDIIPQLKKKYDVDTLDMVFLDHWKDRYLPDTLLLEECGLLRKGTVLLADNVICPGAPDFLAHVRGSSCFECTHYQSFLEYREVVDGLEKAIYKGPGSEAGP
# [2] = biological target: Guanidinoacetate N-methyltransferase (Homo sapiens) (UniProt Q14353); assay: as above; details: MTase-Glo luminescence, SAH detection, recombinant enzyme; activity change, negative = inhibition: at 57.3 µM (top of the series) unless noted
# [3] = biological target: Nicotinamide N-methyltransferase (Homo sapiens) (UniProt P40261); assay: as above; details: MTase-Glo luminescence, SAH detection, recombinant enzyme; measured here: NNMT max response; stronger effect = lower value
# Chain of Nicotinamide N-methyltransferase (Homo sapiens) (P40261 whole entry, looked up): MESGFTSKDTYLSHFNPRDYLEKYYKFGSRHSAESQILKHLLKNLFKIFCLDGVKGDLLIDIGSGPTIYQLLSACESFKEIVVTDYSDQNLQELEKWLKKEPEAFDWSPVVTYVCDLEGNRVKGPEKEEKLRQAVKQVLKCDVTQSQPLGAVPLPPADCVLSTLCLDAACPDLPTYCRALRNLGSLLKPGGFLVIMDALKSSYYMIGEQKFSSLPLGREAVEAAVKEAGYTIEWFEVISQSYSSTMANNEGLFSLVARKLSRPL
# [4] = biological target: Phenylethanolamine N-methyltransferase (Homo sapiens) (UniProt P11086); assay: as above; details: MTase-Glo luminescence, SAH detection, recombinant enzyme; measured here: PNMT max response; stronger effect = lower value
# Chain of Phenylethanolamine N-methyltransferase (Homo sapiens) (P11086 whole entry, looked up): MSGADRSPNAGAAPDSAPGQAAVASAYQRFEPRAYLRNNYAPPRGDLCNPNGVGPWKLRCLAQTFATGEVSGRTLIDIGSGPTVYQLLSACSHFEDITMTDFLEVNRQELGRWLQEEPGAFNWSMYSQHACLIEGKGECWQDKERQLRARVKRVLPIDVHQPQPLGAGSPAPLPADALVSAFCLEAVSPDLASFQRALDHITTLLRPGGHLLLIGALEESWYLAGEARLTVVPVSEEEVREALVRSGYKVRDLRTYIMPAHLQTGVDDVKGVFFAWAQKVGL
# [5] = biological target: Rap guanine nucleotide exchange factor 4 (Homo sapiens) (UniProt Q8WZA2); assay: Confirmatory qHTS for agonist of cAMP-regulated guanine nucleotide exchange factor 4 (EPAC2) (AID 1645884); details: EPAC2 GEF activity, Rap1B-BODIPY-GDP fluorescence, percent relative to cAMP agonist control; series mostly up to 154 µM;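 further: nucleotide exchange releases bodipy-GDP from Rap1 and this lowers its fluorescence; on the % scale 0 is the no-effect control and ±100 the full control effect; nearly all actives have a fitted effect of over 65% in size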
# Chain of Rap guanine nucleotide exchange factor 4 (Homo sapiens) (Q8WZA2 whole entry, looked up): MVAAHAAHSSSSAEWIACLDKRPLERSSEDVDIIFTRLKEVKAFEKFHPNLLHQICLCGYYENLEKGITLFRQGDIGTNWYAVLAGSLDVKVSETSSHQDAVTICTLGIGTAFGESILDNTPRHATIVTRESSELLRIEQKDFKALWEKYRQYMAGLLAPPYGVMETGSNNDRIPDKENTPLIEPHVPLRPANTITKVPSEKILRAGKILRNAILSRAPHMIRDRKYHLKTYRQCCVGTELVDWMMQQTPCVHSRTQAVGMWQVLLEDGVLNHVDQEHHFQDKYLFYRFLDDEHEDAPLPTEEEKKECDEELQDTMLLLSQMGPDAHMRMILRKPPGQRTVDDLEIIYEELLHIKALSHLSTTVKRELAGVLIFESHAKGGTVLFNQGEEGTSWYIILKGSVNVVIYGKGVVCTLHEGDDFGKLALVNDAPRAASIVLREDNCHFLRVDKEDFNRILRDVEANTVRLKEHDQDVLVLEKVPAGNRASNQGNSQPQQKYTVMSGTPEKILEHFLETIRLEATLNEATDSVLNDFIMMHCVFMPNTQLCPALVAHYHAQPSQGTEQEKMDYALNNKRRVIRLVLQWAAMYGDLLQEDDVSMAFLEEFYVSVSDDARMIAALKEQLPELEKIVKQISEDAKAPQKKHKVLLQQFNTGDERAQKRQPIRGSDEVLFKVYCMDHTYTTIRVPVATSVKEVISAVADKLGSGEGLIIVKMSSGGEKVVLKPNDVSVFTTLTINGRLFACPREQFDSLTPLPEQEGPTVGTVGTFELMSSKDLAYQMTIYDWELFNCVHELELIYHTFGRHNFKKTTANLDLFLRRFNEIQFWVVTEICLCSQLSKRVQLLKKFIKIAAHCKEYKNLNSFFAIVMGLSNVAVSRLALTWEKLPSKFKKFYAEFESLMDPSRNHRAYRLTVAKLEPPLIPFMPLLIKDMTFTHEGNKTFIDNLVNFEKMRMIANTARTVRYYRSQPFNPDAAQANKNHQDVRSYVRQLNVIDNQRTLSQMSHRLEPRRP
# [6] = biological target: Rap guanine nucleotide exchange factor 4 (Homo sapiens) (UniProt Q8WZA2); assay: Confirmatory qHTS for antagonist of cAMP-regulated guanine nucleotide exchange factor 4 (EPAC2) (AID 1645885); details: EPAC2 Rap1B-BODIPY-GDP exchange fluorescence, biochemical; series mostly up to 12.7 µM; further: on the % scale 0 is the no-effect control and ±100 the full control effect; nearly all actives have a fitted effect of over 25% in size
# [7] = biological target: Rap guanine nucleotide exchange factor 3 (Homo sapiens) (UniProt O95398); assay: Counterscreen qHTS for antagonist of cAMP-regulated guanine nucleotide exchange factor 3 (EPAC1) (AID 1645888); details: Rap1B-BODIPY-GDP nucleotide exchange, fluorescence; series mostly up to 154 µM;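 further: fluorescence loss as bound BODIPY-GDP is released from Rap1B; % of control where 0% means no effect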
# Chain of Rap guanine nucleotide exchange factor 3 (Homo sapiens) (O95398 whole entry, looked up): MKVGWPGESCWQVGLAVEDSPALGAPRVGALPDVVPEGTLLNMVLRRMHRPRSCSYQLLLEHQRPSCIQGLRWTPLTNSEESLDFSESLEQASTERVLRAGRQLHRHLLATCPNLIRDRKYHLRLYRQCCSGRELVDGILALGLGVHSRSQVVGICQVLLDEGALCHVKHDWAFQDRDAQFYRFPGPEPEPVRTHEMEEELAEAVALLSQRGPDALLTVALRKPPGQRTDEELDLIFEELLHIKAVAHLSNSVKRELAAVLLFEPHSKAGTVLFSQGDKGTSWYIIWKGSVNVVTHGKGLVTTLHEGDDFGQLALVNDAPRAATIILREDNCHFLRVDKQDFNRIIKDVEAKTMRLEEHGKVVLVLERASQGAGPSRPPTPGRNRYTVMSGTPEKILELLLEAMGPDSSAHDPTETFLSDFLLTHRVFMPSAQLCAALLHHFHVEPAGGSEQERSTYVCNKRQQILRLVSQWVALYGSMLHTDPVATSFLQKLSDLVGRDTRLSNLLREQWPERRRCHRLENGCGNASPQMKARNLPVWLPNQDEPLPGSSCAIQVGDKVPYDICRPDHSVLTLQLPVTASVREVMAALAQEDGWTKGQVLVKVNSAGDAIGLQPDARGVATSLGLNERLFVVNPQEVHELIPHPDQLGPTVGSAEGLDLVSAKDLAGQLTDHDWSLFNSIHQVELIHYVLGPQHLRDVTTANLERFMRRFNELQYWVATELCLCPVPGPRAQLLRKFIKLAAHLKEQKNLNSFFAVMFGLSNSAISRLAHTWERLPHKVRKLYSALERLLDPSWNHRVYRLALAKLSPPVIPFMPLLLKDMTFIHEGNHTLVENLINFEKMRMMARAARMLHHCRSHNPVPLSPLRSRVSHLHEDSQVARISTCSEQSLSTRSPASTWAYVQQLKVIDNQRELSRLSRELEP
# Procedure, shortened: (§1)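 Rap1B–BODIPY-GDP (250 nM) with 50 uM GDP; compounds pin-transferred to 9.74 nM–152 uM final (activator) or from 7.32 nM upwards (inhibitor). Fluorescence Ex/Em 480/540 nm read at 5 and 30 min, then after adding cAMP or buffer, at room temperature.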
# [8] = biological target: Rap guanine nucleotide exchange factor 3 (Homo sapiens) (UniProt O95398); assay: Counterscreen qHTS for agonist of cAMP-regulated guanine nucleotide exchange factor 3 (EPAC1) (AID 1645889); details: EPAC1 Rap1B-BODIPY-GDP exchange, fluorescence; series mostly up to 154 µM; further: % of control where 0% means no effect; nearly all actives have a fitted effect of over 40% in size
# Procedure, shortened: as §1
# [9] = NCATS anti-infectives library activity on the primary C. elegans qHTS viability assay (AID 1745855; calls by dose curve; further: potency means the concentration at half of the fitted maximal effect); details: C. elegans worm area imaging, day 7
# Procedure, shortened: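 Titration-based screen in worms: eggs hatched overnight in M9, L1 larvae fed TOP10 capsules in S medium with compound, incubated 21 °C for 7 days; fluorescent objects gated by size and intensity at days 0, 3 and 7.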
smiles,measurement,setting,value
C=C[C@H]1[C@H](O[C@@H]2O[C@H](CO)[C@@H](O)[C@H](OC(=O)/C=C/c3ccc(O)c(OC)c3)[C@H]2O)OC=C2C(=O)OCC[C@]21O,activity,[1],-63.6%
same,"activity change, negative = inhibition",[2],-8.69% [at 29.8 µM]
same,activity,[3],-4.35%
same,activity,[4],-4.62%
CC1(CO)CC(O)C2(C)CCC3(C)C(=CCC4C5(C=O)CCC(OC6OC(C(=O)O)C(O)C(O)C6OC6OC(C(=O)O)C(O)C(O)C6O)C(C)(C)C5CCC43C)C2C1 (configuration not stated),activity,[1],-73.8%
same,"activity change, negative = inhibition",[2],0.442% [at 19.1 µM]
same,activity,[3],-0.108%
same,activity,[4],1.8%
C=C(C(=O)O)[C@@H]1CC[C@H](C)[C@@H]2CC(=O)C(C)=C2C1,activity,[1],-63.8%
same,"activity change, negative = inhibition",[2],1.33%
same,activity,[3],-2.63%
same,activity,[4],-9%
Cc1ccc([C@@H]2CC=C(C(=O)O)[C@H](c3ccc(C(C)(C)C)cc3)N2S(=O)(=O)c2ccc(C)cc2)cc1,activation,[5],5.81% [at 17.1 µM] (inactive)
same,outcome,[6],inactive
same,"activity change, negative = inhibition",[7],-12.2% [at 30.8 µM] (inactive)
same,activation,[8],14.8% [at 30.8 µM] (inactive)
Cc1noc2c1-c1ccccc1C(c1ccc(Cl)cc1)=N[C@H]2CC(N)=O,Potency,[9],5.15 µM (active)
